The whole screen tested about 340,000 compounds, of which about 6,400 (1.9%) were called active. Another 4% or so got no clear call; they are omitted. Calls come from the whole dose curve; as a rule, active = well fitted falling curve with a large enough effect; inconclusive = small, poorly fitted or top-dose-only effect; inactive = no such curve, though single readings can be large or run the other way. Shown is part of a subset that was picked to be rich in actives. A call without a number means that no potency is given here.

The source of these data is PubChem BioAssay AID651965 (National Center for Advancing Translational Sciences (NCATS), 2013).

Sequence of ATP-dependent Clp protease proteolytic subunit (Bacillus subtilis (strain 168)) (P80244 whole entry, looked up): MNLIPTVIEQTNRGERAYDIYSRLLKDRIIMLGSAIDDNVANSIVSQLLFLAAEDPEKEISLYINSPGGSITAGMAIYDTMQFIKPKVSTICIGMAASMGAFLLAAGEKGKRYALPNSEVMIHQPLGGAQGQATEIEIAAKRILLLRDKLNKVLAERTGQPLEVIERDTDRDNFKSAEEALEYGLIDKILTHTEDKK

The assay concerns the target ATP-dependent Clp protease proteolytic subunit (Bacillus subtilis (strain 168)) (UniProt P80244). The assay can be described thus: qHTS Assay for Activators of ClpP. Note: the source files actives as falling curves though it sought activators and does not explain the sign; nearly all actives have a fitted effect of over 65% in size. The conditions noted are these: purified B. subtilis ClpP, FRET peptide cleavage, 20 min; series mostly up to 57.5 µM. The source says: The Clp protease proteolytic subunit (ClpP) is the core unit of the Clp complex belonging to the peptidase family S14 that hydrolyzes protein into small peptides in the presence of ATP and magnesium. It is ubiquitously expressed and is the major protease in bacteria. […] Unlike common antibiotics that simply interfere with the essential enzyme activity, ADEP binding activates the ClpP core in the absence of the regulatory Clp-ATPases leading to uncontrolled proteolysis and eventually cell death. Activators binding to the docking site on ClpP can also block formation of the ClpXP and ClpA/C-P holoenzyme complexes interfering with the normal biological functions of ClpP and thus have the potential to become new anti-microbials.
To identify activators of ClpP, a FRET based quenching reversal assay was developed using a purified B. subtilis ClpP and a decapeptide substrate (FRET-FV). The FRET-FV is tagged with a fluorescent molecule amino benzoic acid (donor) at the N-terminus and a nitrotyrosine quencher (acceptor) at the C-terminus. FRET-FV cleaves upon activation of ClpP with ADEP treatement and reverses the quenching effect of the nitrotyrosine causing an increase in fluorescence emission signal at 430nm. This assay was used to screen the Molecular Libraries Small Molecule Repository (MLSMR).
NIH Molecular Libraries Probe Production Centers Network [MLPCN]
NIH Chemical Genomics Center [NCGC]
Assay Submitter (PI): Michael Maurizi, National Cancer Institute
Two and a half microL/well of purified enzyme solution (final concentrations 10 microg/mL B. subtilis ClpP in 100 mM Tris/HCl pH8, 100 mM KCl, 0.05% low protease BSA, 2.5% glycerol, 0.01% Tween-20 buffer) was dispensed into 1536-well assay plates (Greiner, black solid, medium-binding plates) with Aurora Discovery BioRAPTR Flying Reagent Dispenser (FRD, Beckton-Dickenson). Compound solution (23 nL) was transferred to the assay plate using Kalypsys pin tool equipped with a 1536-pin tool. […] FRET signals at time 0 and after 20 min room temperature incubation were obtained using the PerkinElmer Envision plate reader with 320nm excitation and 430nm emission filters. Delta FRET value (Time 20 - Time 0) was calculated and normalized to the delta FRET value of positive control ADEP (5.8 microM final concentration) and negative control DMSO and no enzyme wells.
(In qHTS, concentration-response curves come from the screen itself.)
Take `Cc1ccc(N(CCC(=O)O)S(=O)(=O)c2cccc(C(F)(F)F)c2)cc1`: the Potency is 31.6 µM (active).

As to `CC(C)N1C(=O)c2ccccc2NC(=O)C1C(=O)NCc1cccs1` (centres undefined), the Potency result is “inactive”.

Consider `CN(C)S(=O)(=O)c1cccc(NC(=O)COC(=O)C2(c3ccccc3F)CCCC2)c1`, for which the Potency entry was “inactive”.

As to `FC(F)(F)c1ccccc1Cc1c(-c2ccccc2)nc2c3ccccc3ccn12`, the Potency is 22.4 µM (active).

For the compound `C[N+]1(CC(=O)c2cccs2)CCOCC1`, the Potency result is “inactive”.

`CCc1nc2c(OCCc3cccc(OC)c3)cccn2c1N(C)C(=O)c1ccc(C)cc1`: the Potency entry was “inactive”.

With `C#CCNC(=O)C[C@@H]1C[C@@]2(C(=O)OCC)CCCC=C2N(Cc2ccco2)C1=O`, the Potency entry was “inactive”.

`CCc1nc2c(OCCOc3ccccc3)cccn2c1N(C=O)Cc1ccc(OC)cc1`: the Potency result was “inactive”.

Turning to `FC(F)(F)c1cccc(-c2nc3ccccc3n2C(c2ccccc2)c2nc3ccccc3[nH]2)c1` (centres undefined), the Potency result is “inactive”.

In the case of `COc1ccccc1CC(=O)Nc1ccc(F)cc1F`, the Potency result is “inactive”.

Regarding `COCCNc1nc(Nc2ccccc2Cl)c2sc(-c3ccccc3)cc2n1`, the Potency result was “inactive”.

`Cc1ccc(-n2ncc3c(N4CCC(C(N)=O)CC4)ncnc32)cc1`: the Potency entry was “inactive”.

Consider `Cc1c(C)n(Cc2ccc(Cl)cc2)c2ccc(C(=O)NCCc3ccc(S(N)(=O)=O)cc3)cc12`, for which the Potency is 14.1 µM (active).

Take `CCOc1ccccc1Nc1ccc(C(=O)O)cc1[N+](=O)[O-]`: the Potency result was “inactive”.

For `CCCNC(=O)C1(C)CCCN(C(=O)c2oc3ccccc3c2C)C1` (centres undefined), the Potency entry was “inactive”.

As to `COc1cccc(CNC(=O)c2cccnc2Sc2ccc(Cl)cc2)c1`, the Potency entry is “inactive”.

With `O=C(O)c1ccc(CSc2nc3cccnc3n2Cc2cccc(F)c2)cc1`, the Potency was 31.6 µM (active).

Consider `O=C(Cc1ccccc1)NCc1ccc(F)cc1`, for which the Potency result was “inactive”.

Turning to `O=C(COc1ccccc1Cl)Nc1ccc2nc(SCC(=O)N3CCCC3)sc2c1`, the Potency entry is “inactive”.

With `C=CCn1c(-c2ccc(Cl)cc2)ccc(C#N)c1=O`, the Potency was 28.2 µM (active).

`C[N+](C)(C)CCNC(=O)c1c[nH]c2ccccc12`: the Potency result was “inactive”.

In the case of `COc1ccccc1CNC(=O)c1cc(-c2cc(F)ccc2OC)n[nH]1`, the Potency result is “inactive”.

Consider `Cc1ccc(O)c(/C=N/NC(=O)COc2ccc3c(C)cc(=O)oc3c2)c1`, for which the Potency result was “inactive”.

On to `CC(C)C(=O)Nc1ccc2c(c1)oc1ccccc12`, for which the Potency entry was “inactive”.

With `CC(C)c1cc(C(=O)N(C)C2CCCN(Cc3ccccc3F)C2)n(C)n1` (centres undefined), the Potency entry was “inactive”.

Turning to `CC=CCn1c(SCCCc2ccccc2)nc2c1c(=O)[nH]c(=O)n2C`, the Potency entry was “inactive”.

On to `O=C(COC(=O)C1(c2ccc(F)cc2)CCCC1)N1CCNC1=O`, for which the Potency result is “inactive”.

As to `CC(=O)c1sc2nc(SCC(=O)N3CCCCC3)[nH]c(=O)c2c1C`, the Potency is 31.6 µM (active).

Take `CCCNC(=O)c1cc(C2CCCN(C(=O)c3ccc4c(c3)CCO4)C2)on1` (centres undefined): the Potency result is “inactive”.

For `COc1cccc(NC(=O)C2(C)CCN2Cc2ccccc2Cl)c1` (centres undefined), the Potency entry was “inactive”.

In the case of `O=C(Nc1cccc2ccccc12)c1[nH]c(-c2ccccc2)c2c1C(=O)N(C1CC1)C2=O`, the Potency entry was “inactive”.

Consider `CCOC(=O)C1=C(CCc2ccccc2)NC(=O)NC1c1ccc2ccccc2c1` (centres undefined), for which the Potency result is “inactive”.

In the case of `O=C(NC1CCCCCC1)C1CCN(C(=O)c2ccc(Cl)cc2)CC1`, the Potency result was “inactive”.

`O=C1c2ccccc2C(=O)N1c1ccccc1S(=O)C(F)(F)F` (centres undefined): the Potency result is “inactive”.

As to `COc1ccc(CNC(=O)c2cc3cccc(OC)c3oc2=O)cc1`, the Potency result was “inactive”.

Take `CCC(C)(C)C1CCC(=NNC(=O)c2ccc(Br)o2)CC1` (centres undefined): the Potency is 25.1 µM (active).

On to `O=c1[nH][nH]c2c1[C@H](c1ccc(Cl)cc1)O[C@H](CCc1ccccc1)C2`, for which the Potency result is “inactive”.

As to `COC(=O)[C@]12CCCCC=C1N(Cc1ccc(Cl)cc1Cl)C(=O)[C@H](CC(=O)NCc1cccc3ccccc13)C2`, the Potency entry is “inactive”.

`CCOCCCNC(=O)c1cn(CC(C)C)c(=O)c2c1c1ccccc1n2C`: the Potency was 39.8 µM (active).

On to `CC1(C(=O)NCc2ccccc2)CSCC(=O)N1CCCn1ccnc1` (centres undefined), for which the Potency entry is “inactive”.

As for `CCOC(=O)c1[nH]c2ccc(OC)cc2c1NC(=O)CCN1CCN(Cc2ccccc2)CC1`, the Potency was 31.6 µM (active).

Consider `COc1ccc(CNC(=O)c2ccc3c(O)c(S(=O)(=O)c4ccccc4)c(=O)[nH]c3c2)cc1`, for which the Potency entry was “inactive”.

`CN(CCOc1ccccc1)C(=O)c1cc(-c2ccco2)nc2ccccc12`: the Potency entry was “inactive”.

With `O=C(CSc1n[nH]c(-c2ccccc2)n1)N1CCCCC1`, the Potency result is “inactive”.

Regarding `CCCCC(CCCC)c1ccc(C=Nc2ccc(/C=C/c3ccnc4ccccc34)cc2)cc1`, the Potency result is “inactive”.

Take `COc1cccc2[nH]c(C(=O)NCCc3ccccc3)cc12`: the Potency entry is “inactive”.

As for `COc1ccc(OC)c(NC(=O)C2(C)CCN2C(=O)Cc2ccccc2)c1` (centres undefined), the Potency entry is “inactive”.

Take `Cc1ccc(Cn2c(C)c3cnn(CC(=O)NCCN4CCOCC4)c(=O)c3c2C)cc1`: the Potency entry is “inactive”.

In the case of `O=S(=O)(NCCc1ccc(Cl)cc1)c1cccs1`, the Potency result was “inactive”.
